A selection: hits, their analogues and other compounds. The true share with any hit is near 21%.
NS1 function inh: influenza NS1 inhibition. Potency, µM (doses to about 46.1 µM), for inactives: at the top dose activity, positive = more growth. 270,000 compounds, 0.4% hits; note: potency is the fitted concentration of half-maximal effect; actives are rising curves; nearly all actives have a fitted effect of over 50% in size
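Read-out: OD600 growth recovery of NS1-expressing budding yeast. Cells grown overnight at 30C in -URA glucose medium, washed, resuspended and diluted 1:100 in 2% galactose assay medium, pH 6.0. Same strain lacking NS1 served as positive control.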
Shiga toxin inh: Shiga toxin inhibition; inhibition, % at 38.7 µM; Vero cells, Shiga toxin protein synthesis inhibition reporter; 290,000 compounds, 9.2% hits; AID 2315; in the data active = inhibition mostly above about 28%, no sharp cut-off; inactive = mostly below about 43%; note: 0% is about no effect
Pf growth 96h: P. falciparum growth inhibition at 96 hours; P. falciparum luciferase reporter growth, 96 h; 320,000 compounds, 6.9% hits; AID 504834; Potency, µM (titrated, usually from 28.7 µM), inactives show at the top dose activity change, negative = inhibition, usual class: inhibitors; active = well fitted inhibition curve with a large enough effect; inconclusive = small, poorly fitted or top-dose-only effect, or another doubt; inactive = no such curve, though single readings can be large or run the other way; note: potency is the fitted concentration of half-maximal effect; % is set by controls: 0 for no effect and ±100 for the full control effect
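Cell-based qHTS: luciferase-tagged P. falciparum in erythrocytes (2% hematocrit, 0.05% parasitemia final) incubated with compounds for 96 hours, 37 C, 5% CO2; luciferase detection reagent then added and luminescence measured.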
Pf growth 48h: inhibits P. falciparum growth in the first generation, 48 h | P. falciparum luciferase growth in erythrocytes, 48 h | Potency, µM (highest dose often 28.7 µM), for the others: at the top dose activity change, negative = inhibition, actives largely listed as inhibitors | 310,000 compounds, 5.9% hits | AID 504832; active = well fitted inhibition curve with a large enough effect; inconclusive = small, poorly fitted or top-dose-only effect, or another doubt; inactive = no such curve, though single readings can be large or run the other way; note: potency is the fitted concentration of half-maximal effect; % is set by controls: 0 for no effect and ±100 for the full control effect
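Growth was read as firefly luciferase luminescence after a 48 h, 37 C, 5% CO2 exposure of compounds to reporter-bearing P. falciparum cultures (0.1% parasitemia, 2% hematocrit final) in Albumax-supplemented RPMI 1640.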
SARS PLpro yeast: blocks SARS-CoV papain-like protease in a yeast assay. 330,000 compounds, 0.19% hits. AID 485353. S. cerevisiae expressing SARS-CoV PLpro, growth rescue. Potency, µM (titrated, usually from 32.9 µM), for the others: top-dose activity, positive = growth rescue, usual class: activators; note: potency is the fitted concentration of half-maximal effect; 0% is about no effect; nearly all actives have a fitted effect of over 55% in size
Cycloheximide cs: counter-screen for Shiga toxin inhibitors: cycloheximide protein synthesis inhibition; cell reporter, cycloheximide protein synthesis inhibition counterscreen; max response, %; 300,000 compounds, 12% hits; AID 2314; in the data active = max response mostly above about 13%, no sharp cut-off; inactive = mostly below about 14%; note: read at 38.3 µM for the half of the compounds with a filed dose; 0% is about no effect
The depositor's hits bear a star; [ ] = dose if it differs, or a comment. Unless noted, calls come from the whole dose curve.

Screening COC(=O)c1cccc(-n2c(C)cc(C=O)c2C)c1C returned NS1 function inh 3%, Shiga toxin inh 49*, Pf growth 96h inconclusive, Pf growth 48h 7%, SARS PLpro yeast -15% and Cycloheximide cs 19*.
Screening O=C(Nc1ccc(N2CCCC2)c(Cl)c1)c1ccc(Br)o1 returned NS1 function inh 5%, Shiga toxin inh 40, Pf growth 96h 4.7µM*, Pf growth 48h 4.7µM*, SARS PLpro yeast -1% and Cycloheximide cs 41*.
For C[C@H](CO)N1C[C@H](C)[C@@H](CN(C)S(=O)(=O)c2cccs2)Oc2c(NC(=O)NC3CCCCC3)cccc2C1=O the results were SARS PLpro yeast 25%.
O=C(Nc1nc(-c2ccccn2)cs1)C1CC1 was read as NS1 function inh -5%, Shiga toxin inh 43*, Pf growth 96h inconclusive, Pf growth 48h inconclusive, SARS PLpro yeast inconclusive and Cycloheximide cs 32*.
C=CCn1c(COc2ccccc2F)nnc1SCC(=O)Nc1cc2oc3ccccc3c2cc1OC was read as NS1 function inh 24%, Shiga toxin inh -15, Pf growth 96h 2%[5.75 µM], Pf growth 48h 0%, SARS PLpro yeast 5% and Cycloheximide cs -2.
`CC(C)(C)OC(=O)NCCCC[C@H](NC(=O)c1nc[nH]c1C(=O)N1CCN(c2ccccc2)CC1)C(=O)OC(C)(C)C` gave NS1 function inh -2%, Shiga toxin inh 3, Pf growth 96h 13µM*, Pf growth 48h 12µM*, SARS PLpro yeast 1% and Cycloheximide cs -5.
Screening CCOC(=O)C1(CCOc2ccccc2)CCN(Cc2ccc(C)s2)CC1 returned NS1 function inh -6%, Shiga toxin inh -9, Pf growth 96h 10µM*, Pf growth 48h 13µM*, SARS PLpro yeast 0% and Cycloheximide cs -1.
C=CCOC(=O)C1=C(C)NC(C)=C(C(=O)OCC=C)C1/C=C/c1ccccc1 was read as NS1 function inh -13%, Shiga toxin inh 18, Pf growth 96h 104%, Pf growth 48h 4%, SARS PLpro yeast 1% and Cycloheximide cs 13.
Screening CCOC(=O)c1c(SCC(=O)Nc2nccs2)nc(C)c(C)c1C returned NS1 function inh -2%, Shiga toxin inh 36*, Pf growth 96h inconclusive, Pf growth 48h 48%, SARS PLpro yeast -3% and Cycloheximide cs 26*.
`CN1C[C@@H]2C[C@@H](C3=Cc4cc(Cl)ccc4OC3)N3CCC[C@@]23C1=O` gave NS1 function inh 0%, Shiga toxin inh -10, Pf growth 96h 5%, Pf growth 48h -25%, SARS PLpro yeast 0% and Cycloheximide cs -2.
CCOC(=O)c1sc(NC(=O)CSCc2c(C)noc2C)nc1C was read as Pf growth 96h inconclusive, Pf growth 48h 10µM* and SARS PLpro yeast 2%.
O=C(Nc1ccccc1)c1ccc(=O)[nH]n1 was read as NS1 function inh -3%, Shiga toxin inh -2, Pf growth 96h 6%, Pf growth 48h -12%, SARS PLpro yeast -1% and Cycloheximide cs -3.
For Nc1ncnc2c1nc(-c1ccccc1)n2[C@H]1O[C@@H](CO)[C@@H](O)[C@H]1O the results were NS1 function inh 0%.
Screening Cc1cccc(NC(=O)c2ccc(NCC3CCCO3)c([N+](=O)[O-])c2)n1 (stereo unspecified) returned Shiga toxin inh 68*, Pf growth 96h 14%, Pf growth 48h 37%, SARS PLpro yeast -1% and Cycloheximide cs 19*.
For CCN1CCN(C(CNS(=O)(=O)c2ccc(Cl)cc2)c2cccnc2)CC1 (stereo unspecified) the results were NS1 function inh 8%, Shiga toxin inh 10, Pf growth 96h -16%, Pf growth 48h -30%, SARS PLpro yeast -1% and Cycloheximide cs -4.
For C/C(Cn1cnc([N+](=O)[O-])n1)=N\NC(=O)c1cccnc1 the results were NS1 function inh -2%, Shiga toxin inh 25, Pf growth 96h 44%, Pf growth 48h -11%, SARS PLpro yeast 4% and Cycloheximide cs 14*.
For Cc1cc(C(C)(C)C)ccc1OC(=O)C1=CC=CN2CCS(=O)(=O)N=C12 the results were Pf growth 96h -4%, Pf growth 48h 6% and SARS PLpro yeast -1%.
For CC(C)N1C(=O)S/C(=C/c2cccnc2)C1=O the results were NS1 function inh -5%, Shiga toxin inh 6, Pf growth 96h inconclusive, Pf growth 48h inconclusive, SARS PLpro yeast -8% and Cycloheximide cs 20*.
Screening CCOc1ccc(NC(=O)CN(C)C(=O)CC2CCCCC2)cc1OCC returned Pf growth 96h inconclusive, Pf growth 48h inconclusive and SARS PLpro yeast -7%.
`COc1cc2c(cc1OC)CN(C(=O)c1cccc(S(=O)(=O)N3CCc4ccccc43)c1)CC2` gave Pf growth 96h 12µM*, Pf growth 48h 10µM* and SARS PLpro yeast -5%.
`CCN1CCN(C2CC(=O)NC2=O)CC1` (stereo unspecified) gave Shiga toxin inh -10, Pf growth 96h 8.3µM*, Pf growth 48h 6%, SARS PLpro yeast 3% and Cycloheximide cs 6.
CC(C)(C)c1csc(SCC(=O)Nc2ccc(Cl)cn2)n1 was read as NS1 function inh -1%, Shiga toxin inh 15, Pf growth 96h inconclusive, Pf growth 48h 12µM*, SARS PLpro yeast -35% and Cycloheximide cs 0.
`Cc1cc(=O)oc2cc(NC(=O)c3ccccc3C(=O)O)ccc12` gave NS1 function inh -1%, Shiga toxin inh 65, Pf growth 96h 59%, Pf growth 48h 0%, SARS PLpro yeast 0% and Cycloheximide cs 22*.
